Screening data: PubChem BioAssay, Buhrlage Lab, Dana-Farber Cancer Institute and Novartis Institutes for BioMedical Research (Cambridge, Mass)
USP17 inh = human USP17-like deubiquitinase inhibition; A8MUK1; purified USP17, Ub-rhodamine cleavage fluorescence, 3 h; inhibition, % at 50 µM; 6.5% of 47,000 active; AID 1645855
USP30 inh = human USP30 deubiquitinase inhibition; Q70CQ3; purified USP30, Ub-rhodamine cleavage fluorescence; inhibition, % at 25 µM; 5.3% of 47,000 active; AID 1645860
Target sequence (Q70CQ3 whole entry, looked up): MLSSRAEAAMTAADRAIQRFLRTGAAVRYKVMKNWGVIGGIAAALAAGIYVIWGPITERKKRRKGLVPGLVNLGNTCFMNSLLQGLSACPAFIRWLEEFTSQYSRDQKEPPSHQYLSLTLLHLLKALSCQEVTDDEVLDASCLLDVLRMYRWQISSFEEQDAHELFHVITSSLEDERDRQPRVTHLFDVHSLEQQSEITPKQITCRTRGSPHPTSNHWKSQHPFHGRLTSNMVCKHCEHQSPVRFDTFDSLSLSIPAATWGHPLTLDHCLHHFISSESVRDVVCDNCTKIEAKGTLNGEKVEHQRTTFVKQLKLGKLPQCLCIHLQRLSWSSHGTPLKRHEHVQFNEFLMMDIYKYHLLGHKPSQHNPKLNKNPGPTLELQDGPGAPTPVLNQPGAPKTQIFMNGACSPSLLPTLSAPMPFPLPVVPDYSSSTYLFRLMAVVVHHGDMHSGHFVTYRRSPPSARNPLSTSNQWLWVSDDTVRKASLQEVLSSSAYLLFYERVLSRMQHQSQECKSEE
OTUD3 inh = inhibitors of human OTUD3 deubiquitinase. Q5T2D3. purified OTUD3, Ub-rhodamine fluorescence, 2 h. inhibition, % at 25 µM. 0.7% of 47,000 active
USP28 block = blocks human USP28 ubiquitin-rhodamine cleavage. Q96RU2. purified USP28, Ub-rhodamine cleavage fluorescence, 30 min. inhibition, % at 25 µM. 3% of 47,000 active. AID 1645857
Starred values were filed as active, the others as inactive; i = inactive; nt = no result shown. In the library only some 11% were active in any assay of this set; here they are far more common. Rule as the data show it: active = inhibition above about 30%; inactive = the rest.

SMILES | USP17 inh | USP30 inh | OTUD3 inh | USP28 block
COc1cnc(CSc2ccc(F)cc2)cc1OCC(=O)Nc1ccccc1F | 41.1* | 43.3* | 2.5 | 7.2
CCC1=C(c2ccc(C)cc2)S(=O)(=O)NC1=NCC(=O)NCCC1=CCCCC1 | -4.8 | 0.2 | 4.9 | 1.3
CS(=O)(=O)N1CCc2ccc(C(=O)Nc3ccc(F)cc3)cc21 | 33.1* | -27.2 | -7.0 | -7.5
Cc1ccccc1Cn1c(=O)n(Cc2ccc(C(=O)NC3CCN(Cc4ccccc4)CC3)cc2)c(=O)c2ccccc21 | 16.5 | 28.8 | 9.3 | 17.2
Cn1c(C(=O)NCc2ccccn2)cc2cc(Cl)ccc21 | 3.0 | 9.0 | 6.8 | 22.5
CCN(C)C(=O)c1cnc(-c2noc3cc(N4CCCC4)ccc23)s1 | -9.4 | -7.8 | -3.5 | -1.4
Cc1nc(NC(=O)c2nnn(-c3ccc(F)cc3)n2)sc1C | 39.5* | -2.1 | -2.0 | 6.1
CC(C)n1ncc2c(C(=O)NCCc3cccc(Cl)c3)cc(C3CC3)nc21 | nt | -60.7 | -2.5 | 37.3*
CCC(C(=O)C(C)C(O)C(C)CCc1ccc(C)c(O)c1C(=O)O)C1OC(CC)(C2CCC(O)(CC)C(C)O2)CC1C (centres undefined) | 62.8* | 55.3* | 31.8* | 40.9*
O=C(c1ccc2c(c1)N(Cc1ccccc1F)C(=O)c1ccccc1S2)N1CCC2(CC1)OCCO2 | 12.0 | 0.6 | -0.1 | 7.5
O=C(N1CCC2(CC1)CC2)C1(c2cccc(F)c2)CCOCC1 | -7.8 | -7.3 | -5.1 | -9.3
COc1ccc(S(=O)(=O)N2CCCCCC2)cc1NC(=O)c1cc(F)cc(F)c1 | -1.1 | 7.5 | 3.6 | -2.8
COC(=O)c1cccc(Nc2c(-c3ccc(OC)cc3)nc3cnccn23)c1 | -52.6 | -121.7 | -35.9 | -42.1
Cc1nc2nc(CNc3ccccc3)nn2c(C)c1Cl | 13.2 | 20.7 | 8.9 | 46.9*
N#Cc1ccc(NC(=O)COc2ccc3oc4ccccc4c3c2)cc1 | 45.2* | 2.0 | 1.5 | 3.3
CCc1ccc(N2CC(c3nnc(NC(=O)Cc4ccc(C)cc4)s3)CC2=O)cc1 (centres undefined) | 49.6* | 32.7* | 29.4 | 16.7
COc1cccc(-c2nc(Cn3cnc4ccccc4c3=O)no2)c1 | -16.3 | -20.0 | -12.5 | 11.6
Cc1ccc(-c2cc(C(=O)Nc3cccc(C)c3)[nH]n2)cc1 | -82.9 | -75.7 | -18.7 | -12.3
Cc1ccc(OCCNC(=O)c2nc(-n3cnnc3)ccc2Br)cc1C | 1.0 | -110.1 | -10.7 | -2.5
CCOc1ccc(-c2nc(SCC(=O)Nc3cccc(C)c3)n3[nH]c(=O)cc3n2)cc1 | 39.9* | 14.5 | 26.5 | 18.2
CC(NC(=O)c1ccccc1)c1nc2ccccc2n1CC(=O)NC1CCCCC1 (centres undefined) | 38.6* | 38.8* | 9.4 | 7.8
CC(=O)c1sc(NC(=O)COc2ccc(N(C)S(=O)(=O)c3ccc(C)cc3)cc2)nc1C | 18.9 | -41.8 | -22.6 | -39.1
COc1cccc(NC(=O)C2C3C=CC4(O3)C2C(=O)N(CCc2ccc(Cl)cc2)C4C(=O)NC2CCCCC2)c1 (centres undefined) | 6.1 | 7.3 | 9.3 | 12.7
COCCn1cc(CN2CCC(O)(c3ccccc3F)CC2)c2ccccc21 | 9.4 | 34.7* | 18.6 | 26.3
COc1ccccc1CNC(=O)c1ccc(-c2csc(C)n2)cc1 | -1.1 | 1.2 | -2.0 | 27.4
SMILES | USP17 inh | USP30 inh | OTUD3 inh | USP28 block
O=C(CCSCc1cccc(F)c1)NCCc1ccc(Cl)cc1 | 13.9 | 36.8* | 11.3 | 15.2
COc1cc(C(=O)Nc2ncc3c(n2)CC(c2ccc(C)cc2)CC3=O)cc(OC)c1OC (centres undefined) | -9.6 | -0.6 | -11.0 | -4.3
Cc1cc(-c2cnc(C)nc2C2CCN(C(=O)CCc3ccco3)CC2)on1 | 3.9 | 20.6 | 9.3 | 5.3
Nc1c(-c2ccc3c(c2)OCO3)nc2ccccn12 | 7.6 | nt | 0.5 | nt
CNc1nc2c(c(=O)n1C)CN(C(=O)Nc1cccc3ccccc13)CC2 | 71.2* | -26.6 | 59.5* | 43.3*
COc1cccc(-c2cc(CC(=O)NCc3c(F)cccc3F)no2)c1 | 44.8* | 27.5 | 11.5 | 18.0
COc1ccc(-c2cc(C(=O)Nc3ccnn3Cc3ccccc3)no2)cc1 | 36.5* | 32.0* | -0.2 | -3.1
CN1c2ccccc2O[C@@H]2CC[C@@H](NC(=O)c3cnccn3)[C@@H](O)[C@@H]21 | 1.7 | -8.2 | 3.7 | 2.9
Cc1ccc(Nc2c(-c3cccnc3)nc3cc(C)ccn23)cc1 | -9.3 | 31.9* | 3.9 | 33.0*
CO[C@H]1CC[C@H](O)c2c1oc1c3c4c(c(O)c1c2=O)-c1c(cc2c(Cl)c(C)n(N)c(=O)c2c1O)C[C@@H]4OCO3 | 62.3* | 0.5 | 43.5* | 59.0*
COc1ccc(-n2nnc(C(=O)Nc3ccc(F)cc3)c2C)cc1 | 50.2* | 16.9 | 11.6 | 3.9
O=S(=O)(Nc1nc(-c2ccco2)c(-c2ccco2)s1)c1ccc(F)cc1F | -17.4 | -420.7 | -24.0 | -28.8
CCCCCCn1c(CN(Cc2ccccc2)Cc2ccccc2)nc2c1c(=O)n(C)c(=O)n2C | 4.9 | 21.4 | 8.9 | 1.2
COc1cccc(NS(=O)(=O)c2ccc(Oc3ccccc3OC)cc2)c1 | 36.3* | 36.8* | 16.5 | 33.6*
O=C(Nc1cccc(F)c1)c1ncoc1-c1ccco1 | 54.4* | -20.2 | 12.5 | 16.9
Cc1nc(N2CCOCC2)ncc1-c1cc(=O)[nH]c(N2CCc3ccccc32)n1 | 0.2 | -8.5 | -4.0 | -0.1
COCC(C)Nc1ncc(-c2cnccn2)c(-c2ccc(C)s2)n1 (centres undefined) | 63.5* | 24.9 | 2.7 | 12.0
COc1ccc(C(C(=O)NC2CCCCC2)N(C(=O)Cn2nnc3ccccc32)c2ccc(S(=O)(=O)N3CCC(C)CC3)cc2)cc1O (centres undefined) | 4.6 | 32.7* | -5.1 | 6.2
O=C(c1cccc([N+](=O)[O-])c1)[C@H]1[C@]2(C(=O)Nc3ccccc32)[C@@H]2CCCN2[C@@]12C(=O)Nc1ccccc12 | 6.3 | 18.0 | 18.3 | 35.3*
COc1ccc2nc(NC(=O)C3c4ccccc4C(=O)N(C)C3c3cccs3)sc2c1 (centres undefined) | -7.6 | -9.7 | -1.3 | -3.5
O=C(COc1ccc(F)c(Cl)c1)N1CCCC(c2[nH]nc3nccnc23)C1 (centres undefined) | 1.1 | -51.0 | -1.4 | 3.5
O=C(CCc1nc2cccnc2n1Cc1ccccc1)NCc1ccccc1Cl | -10.9 | 19.9 | -6.9 | -8.5
COc1ccc(C(=O)Nc2ccccc2C(=O)NC(Cc2ccc(O)cc2)C(=O)NNC(=O)c2ccccc2Cl)cc1 (centres undefined) | 81.8* | 69.4* | 74.9* | 74.7*
C[C@H]1CN(S(=O)(=O)c2ccccc2F)C[C@@H]1c1nc(-c2ccncc2)no1 | -6.5 | 3.8 | 4.4 | 0.3
Cc1ccc(-c2nnc(NC(=O)C3CCCCC3)o2)c(C)c1 | 37.8* | 5.9 | 2.5 | 4.2
SMILES | USP17 inh | USP30 inh | OTUD3 inh | USP28 block
Cn1c(=O)/c(=C/c2ccccc2)[nH]c(=O)/c1=C/c1ccccc1 | 56.3* | 20.2 | 3.6 | 7.0
CC1(C)CC(=O)C2=C(C1)Nc1ccccc1N(C(=O)c1ccccc1)C2c1ccc(Br)cc1 (centres undefined) | 0.7 | -1.9 | -0.1 | -0.1
O=c1ncn(Cc2ccc3c(c2)OCO3)cc1-c1ncc(C(F)(F)F)cc1Cl | 50.7* | 45.9* | 2.0 | 2.8
O=C(CSc1ccc2nnc(CCNS(=O)(=O)c3ccccc3)n2n1)N1CCCc2ccccc21 | -0.8 | 4.0 | -7.0 | -1.0
Cc1cccc(NC(=O)c2noc3c2CCc2sccc2-3)n1 | 64.8* | 22.0 | 0.7 | 14.6
O=C(Nc1ccc2c(c1)OCCO2)c1ccc(N2CCCCC2)nn1 | 17.5 | 2.1 | 5.4 | 59.1*
O=C(CC1SC(=O)NC1=O)Nc1cccc(C(F)(F)F)c1 (centres undefined) | -9.5 | -49.7 | -16.2 | -18.1
